Source: PubChem BioAssay (NCATS)
Records with an inconclusive call do not appear. Activity calls are given as the source filed them. Calls follow the shape of the dose curve; as a rule, active = well fitted curve in the direction sought with a large enough effect; inconclusive = small, poorly fitted or top-dose-only effect, or another doubt; inactive = no such curve, though single readings can be large; an effect the other way counts as inactive or inconclusive.

What was measured:
[1] = qHTS of pediatric cancer cell lines to identify multiple opportunities for drug repurposing: Primary screen for BT-12 cells (AID 1347101); settings: BT-12 viability, CellTiter-Glo luminescence, 48 h; series mostly up to 116 µM; also: nearly all actives have a fitted effect of over 25% in size; also: potency is read from the fitted curve at half-maximal effect
How it was run: (§1)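 Cells (500-1,000/well) rested 5 h, then received compounds for 48 h; metabolically active cells were measured by CellTiter-Glo luminescence. Final concentrations spanned up to 46 µM (MIPE, 11-point) or 0.59 nM-46 µM (NPC, 8-point) in primary screens, 11-point in follow-ups.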

[2] = qHTS of pediatric cancer cell lines to identify multiple opportunities for drug repurposing: Primary screen for Rh18 cells (AID 1347102); settings: Rh18 rhabdomyosarcoma viability, CellTiter-Glo luminescence, 48 h; series mostly up to 92.7 µM; also: nearly all actives have a fitted effect of over 65% in size; also: potency is read from the fitted curve at half-maximal effect
How it was run: (§2)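 Cells (500-1,000/well) in growth media were settled 5 h at 37 degrees C, then given compounds for 48 h. Viability was read as CellTiter-Glo luminescence. Primary runs used MIPE at 11 points (0.78 nM-46 µM) and NPC at 8 points (0.59 nM-46 µM); follow-ups used 11 points.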

[3] = qHTS of pediatric cancer cell lines to identify multiple opportunities for drug repurposing: Primary screen for OHS-50 cells (AID 1347103); settings: OHS-50 osteosarcoma viability, CellTiter-Glo luminescence, 48 h; series mostly up to 116 µM; also: nearly all actives have a fitted effect of over 40% in size; also: potency is read from the fitted curve at half-maximal effect
How it was run: as §1

[4] = qHTS of pediatric cancer cell lines to identify multiple opportunities for drug repurposing: Primary screen for RD cells (AID 1347104); settings: RD rhabdomyosarcoma viability, CellTiter-Glo luminescence, 48 h; series mostly up to 92.7 µM; also: nearly all actives have a fitted effect of over 55% in size; also: potency is read from the fitted curve at half-maximal effect
How it was run: (§3)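 Readout: CellTiter-Glo luminescence, 48 h treatment. Controls DMSO (neutral) and bortezomib 2.3 µM final (positive). Potency and efficacy taken from primary-screen concentration-response curves.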

[5] = qHTS of pediatric cancer cell lines to identify multiple opportunities for drug repurposing: Primary screen for MG 63 (6-TG R) cells (AID 1347105); settings: MG 63 (6-TG R) viability, CellTiter-Glo, 48 h; series mostly up to 92.7 µM; also: nearly all actives have a fitted effect of over 50% in size; also: potency is read from the fitted curve at half-maximal effect
How it was run: as §3

[6] = qHTS of pediatric cancer cell lines to identify multiple opportunities for drug repurposing: Primary screen for control Hh wild type fibroblast cells (AID 1347106); settings: Hh wild-type fibroblast viability, CellTiter-Glo luminescence, 48 h; series mostly up to 92.7 µM;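 also: a drop in luminescence marks cytotoxicity and a rise apparent proliferation; nearly all actives have a fitted effect of over 55% in size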
How it was run: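 Viability after 48 h compound treatment at 37C, 500-1,000 cells/well, read as ATP luminescence with CellTiter-Glo. Primary screens used 11-point (MIPE, 0.78 nM-46 µM) or 8-point (NPC, 0.59 nM-46 µM) final concentrations; follow-up screens used 11-point dilutions.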

[7] = qHTS of pediatric cancer cell lines to identify multiple opportunities for drug repurposing: Primary screen for Rh30 cells (AID 1347107); settings: Rh30 rhabdomyosarcoma viability, CellTiter-Glo luminescence, 48 h; series mostly up to 92.7 µM; also: nearly all actives have a fitted effect of over 75% in size; also: potency is read from the fitted curve at half-maximal effect
How it was run: as §2

[8] = qHTS of pediatric cancer cell lines to identify multiple opportunities for drug repurposing: Primary screen for Rh41 cells (AID 1347108); settings: Rh41 rhabdomyosarcoma viability, CellTiter-Glo luminescence, 48 h; series mostly up to 92.7 µM; also: nearly all actives have a fitted effect of over 70% in size; also: potency is read from the fitted curve at half-maximal effect
How it was run: as §3

[9] = qHTS of pediatric cancer cell lines to identify multiple opportunities for drug repurposing: Confirmatory screen for NB1643 cells (AID 1347109); settings: NB1643 neuroblastoma cell viability; also: potency is read from the fitted curve at half-maximal effect; nearly all actives have a fitted effect of over 45% in size
How it was run: as §2

[10] = qHTS of pediatric cancer cell lines to identify multiple opportunities for drug repurposing: Confirmatory screen for A673 cells (AID 1347110); settings: A673 Ewing sarcoma cell viability;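 also: potency is read from the fitted curve at half-maximal effect; cells exposed to compound for 48 h before the viability read; nearly all actives have a fitted effect of over 65% in size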
How it was run: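 A673 cells seeded at 500-1,000 cells/well, rested 5 h, then dosed; primary MIPE 11-point (0.78 nM to 46 µM), NPC (0.59 nM to 46 µM); confirmatory 11-point. CellTiter-Glo luminescence after 48 h.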

[11] = qHTS of pediatric cancer cell lines to identify multiple opportunities for drug repurposing: Confirmatory screen for SK-N-MC cells (AID 1347111); settings: SK-N-MC cell viability;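 also: potency is read from the fitted curve at half-maximal effect; cells exposed to compound for 48 h before the readout; nearly all actives have a fitted effect of over 70% in size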
How it was run: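 Metabolically active cells were quantified by ATP-dependent luminescence (CellTiter-Glo, 15 min at room temperature) following 48 h treatment. Cells had been plated at 500-1,000 per well and settled for 5 h beforehand.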

[12] = qHTS of pediatric cancer cell lines to identify multiple opportunities for drug repurposing: Confirmatory screen for BT-12 cells (AID 1347112); settings: BT-12 rhabdoid tumor cells, viability; also: potency is read from the fitted curve at half-maximal effect; nearly all actives have a fitted effect of over 55% in size
How it was run: as §2

[13] = qHTS of pediatric cancer cell lines to identify multiple opportunities for drug repurposing: Confirmatory screen for LAN-5 cells (AID 1347113); settings: LAN-5 neuroblastoma cell viability; also: potency is read from the fitted curve at half-maximal effect; nearly all actives have a fitted effect of over 65% in size
How it was run: as §2

[14] = qHTS of pediatric cancer cell lines to identify multiple opportunities for drug repurposing: Confirmatory screen for DAOY cells (AID 1347114); settings: DAOY medulloblastoma cells viability, cytotoxicity qHTS; also: potency is read from the fitted curve at half-maximal effect; nearly all actives have a fitted effect of over 65% in size
How it was run: (§4)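 Viability measured as metabolically active cells via CellTiter-Glo luminescence following 48 hours of compound exposure, 11-point dilutions in confirmatory testing. 500-1,000 cells/well plated 5 hours before dosing; controls were DMSO and 2.3 µM bortezomib.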

[15] = qHTS of pediatric cancer cell lines to identify multiple opportunities for drug repurposing: Confirmatory screen for NB-EBc1 cells (AID 1347115); settings: NB-EBc1 neuroblastoma cells, viability (cytotoxicity);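 also: potency is read from the fitted curve at half-maximal effect; cells exposed to compound for 48 h before the viability read; nearly all actives have a fitted effect of over 45% in size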
How it was run: as §2

[16] = qHTS of pediatric cancer cell lines to identify multiple opportunities for drug repurposing: Confirmatory screen for SJ-GBM2 cells (AID 1347116); settings: SJ-GBM2 glioblastoma cells, viability; also: potency is read from the fitted curve at half-maximal effect; nearly all actives have a fitted effect of over 60% in size
How it was run: as §4

[17] = qHTS of pediatric cancer cell lines to identify multiple opportunities for drug repurposing: Confirmatory screen for BT-37 cells (AID 1347117); settings: BT-37 pediatric cancer cells, viability; also: potency is read from the fitted curve at half-maximal effect; nearly all actives have a fitted effect of over 55% in size
How it was run: as §2

[18] = qHTS of pediatric cancer cell lines to identify multiple opportunities for drug repurposing: Confirmatory screen for TC32 cells (AID 1347118); settings: TC32 Ewing sarcoma cells viability qHTS
How it was run: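 Luminescent CellTiter-Glo read-out of metabolically active TC32 cells after 48 h compound exposure. Primary: MIPE 11-point, 0.78 nM–46 µM; NPC 8-point, 0.59 nM–46 µM. Confirmatory: 11-point dilutions.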

[19] = qHTS of pediatric cancer cell lines to identify multiple opportunities for drug repurposing: Confirmatory screen for MG 63 (6-TG R) cells (AID 1347119); settings: MG-63 (6-TG resistant) osteosarcoma viability
How it was run: as §2

[20] = qHTS of pediatric cancer cell lines to identify multiple opportunities for drug repurposing: Confirmatory screen for control Hh wild type fibroblast cells (AID 1347121); settings: viability qHTS; also: potency is read from the fitted curve at half-maximal effect; nearly all actives have a fitted effect of over 70% in size
How it was run: as §2

Compound | Potency [1] | Potency [2] | Potency [3] | Potency [4] | Potency [5] | outcome [6] | Potency [7] | Potency [8] | Potency [9] | Potency [10] | Potency [11] | Potency [12] | Potency [13] | Potency [14] | Potency [15] | Potency [16] | Potency [17] | Potency [18] | Potency [19] | Potency [20]
CCCSP(=O)(OCC)SCCC | inactive | inactive | inactive | inactive | inactive | inactive | inactive | inactive |  |  |  |  |  |  |  |  |  |  |  | 
C[CH2][Hg][S]c1ccccc1C(=O)O | 3.47 µM (active) | 4.73 µM (active) | 3.89 µM (active) | 4.73 µM (active) | 2.66 µM (active) | inactive | 2.66 µM (active) | 2.37 µM (active) | 2.93 µM (active) | 7.37 µM (active) | 2.93 µM (active) | 6.57 µM (active) | 4.65 µM (active) | 3.29 µM (active) | 7.37 µM (active) | 7.37 µM (active) | 8.27 µM (active) | 2.93 µM (active) | 5.22 µM (active) | 16.5 µM (active)
